# Assay results reported in PubChem BioAssay (NCI).
# About 83,000 compounds went through this panel and 20% of them were active in at least one assay; those are over-represented in the sample as a whole.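 48-hour exposure, single concentration, 96-well plates; percent growth endpoint where 0 means no net growth. Active: below 10.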 A number with no mark means an inactive call. Activity calls are given as the source filed them.
# System: OVCAR-3 ovarian
# Assay: NCI-60 one-dose screen, 48 h (100 = growth as untreated, 0 = no growth, -100 = all killed)
# Conditions: 10 µM unless noted
row,SMILES,growth
1,CCCCNc1ccc2c3c(cccc13)C(=O)N(c1cccc(-c3nn(-c4ccccc4)cc3-c3nc4ccccc4s3)c1)C2=O,111%
2,COc1ccc(-c2cc(-c3cc(OC)c(OC)c(OC)c3)[nH]c(=O)c2C#N)cc1,102%
3,COc1cc(C2CC(c3ccc(Cl)cc3)=Nc3c(N)nc(N)nc3N2)ccc1Oc1nc(Nc2ccc(F)cc2)nc(N(C)C)n1 (centres undefined),65%
4,O=C(O)CC1S/C(=N/N=C/c2nc3ccccc3s2)NC1=O (centres undefined),88.4%
5,Cc1ccc(S(=O)(=O)N(CCn2ccnc2[N+](=O)[O-])CCn2ccnc2[N+](=O)[O-])cc1,124%
6,N#CCc1nnc(NC(=O)c2ccc(-n3c(=O)[nH]c4ccccc4c3=O)cc2)s1,104%
7,O=C(N/N=C/c1ccc(Br)o1)c1[nH]c2ccc(Br)cc2c1-c1ccccc1,-28.6% (active)
8,COc1ccc(N=Nc2c(N)nn3c(-c4ccc([N+](=O)[O-])cc4)ccnc23)cc1,113%
9,Cn1cc(-c2cc(N)n3nc(-c4c[nH]c5ccc(Cl)cc45)cc3n2)c2cc(Br)cnc21,-81% (active)
10,CN1C(=O)C2(C(C#N)=C(c3ccc(Cl)cc3)Nc3c2c(-c2ccccc2)nn3-c2ccccc2)c2ccccc21 (centres undefined),112%
11,Cc1nn(-c2ccccc2)c2nc(C)n(C(=O)N/N=C/c3ccccc3)c(=O)c12,118%
12,CN1CCN(CCS(=O)(=O)Nc2cc(-c3ccc4ncnc(Nc5ccc(F)c(Cl)c5)c4c3)cnc2Cl)CC1,-31.7% (active)
13,COc1cc(C2CC(c3ccc(C(F)(F)F)cc3)=Nc3c(N)nc(N)nc3N2)ccc1Oc1nc(Nc2ccc(F)cc2)nc(N(C)C)n1 (centres undefined),76.1%
14,COc1ccc2[nH]c(=O)c(CSc3ccccc3Nc3nccc(-c4ccc5c(c4)OCO5)n3)cc2c1,92.3%
15,Cc1cc(=O)oc2cc(OCC(O)CNN3C(=O)c4cccc5c(N6CCN(C)CC6)ccc(c45)C3=O)ccc12 (centres undefined),103%
16,CC[C@]12C=CCN3CC[C@]4(C(=C(C(=O)OC)C1)Nc1cc(OC)c([C@@H]5[C@H]6O[C@H]6[C@@]6(CC)CC(C(=O)OC)=C7Nc8cc(OC)ccc8[C@@]78CCN5[C@@H]68)cc14)[C@@H]32,55.8%
17,C#CCCCNCCNc1ccnc2cc(Cl)ccc12,85.8%

row,SMILES,growth
1,CCOC(=O)/C(F)=C/C1CC1C(c1ccccc1)c1ccccc1 (centres undefined),103%
2,S=C(NCCc1ccccc1)Nc1ccc(OCc2nc3ccc(Cl)cc3[nH]2)cc1,34.9%
3,Cc1ccc(C(=O)C[n+]2cccc3c4ccccc4ccc32)cc1,30.3%
4,CCCn1c(NC(=O)c2cccc(C(N)=O)c2)nc2cc(CN3CCCCC3)ccc21,101%
5,CCC(=O)c1c2c(c3ccc4c5ccccc5ccc4n13)C(=O)c1ccccc1C2=O,75.9%
6,O=C1/C(=C/c2cnc(-c3ccccc3)s2)SC(=S)N1Cc1ccc2c(c1)OCO2,97.6%
7,O=c1[nH]c2ccccc2cc1COc1ccc(Nc2nccc(-c3ccc(Cl)cc3)n2)cc1,138%
8,O=C(/C=C1\C(=O)N(Cc2ccccc2)c2ccccc21)c1cc2ccccc2oc1=O,38.6%
9,COc1ccc(NC(=O)Cn2c(/C=C/c3cccc(Br)c3)nc3ccccc3c2=O)cc1,36.3%
10,O=c1ccc(Cn2c(C(F)(F)F)cc3c(Cl)ncnc32)c[nH]1,-20% (active)
11,CCCCC[C@@H]1C/C=C(\C)[C@@H](O)C(C)(C)C(=O)[C@@H](C)/C=C(\C)[C@@H]2C[C@H](O)C[C@](O)(CC(=O)O1)O2,35.6%
12,COc1cc(NC(=O)CSc2nnc(-c3ccc(-c4nc5ccc(Cl)cc5[nH]4)cc3)o2)cc(OC)c1OC,21.7%
13,Cc1ccc(C2CC(c3ccc(S(=O)(=O)NCCNc4nc(N(C)C)nc(N5CCOCC5)n4)cc3)=Nc3c(N)nc(N)nc3N2)cc1 (centres undefined),64.9%
14,CCCCNC(=S)Nc1ccc(OCc2nc3ccc(Cl)cc3[nH]2)cc1,13.6%
15,Nc1nn2c(-c3cc4cc(Br)ccc4oc3=O)ccnc2c1N=Nc1ccc(S(N)(=O)=O)cc1,103%
16,OCCn1cc(-c2nc3ccc4[nH]ncc4c3c3c2CCCC3)cn1,58.8%
17,CN(C)CCCc1ccc(Nc2cnn(C)c(=O)c2Cl)cc1,105%
